For 31 compounds, z-score results are on record in PubChem BioAssay (NCATS).

Records with an inconclusive call do not appear.

The nature of the assay: qHTS for identification of novel therapeutic agents for treatment of microphthalmiaassociated transcription factor (MiT) renal cell carcinoma (RCC) (AID 1963991).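 Note: curves scaled with 100% = DMSO viability and 0% = empty wells.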 The following applies: TFE3-RCC viability, CellTiter-Glo, 48 h; measured here: UOK124 Z-AUC; stronger effect = lower value. The method, boiled down:
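UOK109/UOK124/UOK145 (TFE3 fusions, three partners); 500 cells/well; MIPE v4.0, 1912 cpds, 11 conc.; 48 h, 37 C; CellTiter-Glo, 15 min RT; lum. Norm.: DMSO 100%, empty 0%.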
On to `COc1cccc(OC)c1-c1cc(C(=O)NC2(C(=O)O)C3CC4CC(C3)CC2C4)nn1-c1ccnc2cc(Cl)ccc12` (stereo unspecified), for which the z-score was determined as 0.441. Compound `Cc1ccc(S(=O)(=O)OCC(=O)Nc2ccc(C(=O)O)c(O)c2)cc1` showed a z-score of 0.585. The compound `CNC1[C@H](O)C(O[C@@H]2C(O)C(O[C@H]3O[C@H]([C@@H](C)NC)CC[C@H]3N)[C@@H](N)C[C@H]2N)OC[C@]1(C)O` (stereo partly specified) showed a z-score of 0.386.

For `COc1cc(C=CC(=O)O)ccc1O`, the z-score amounted to 0.112. Take `CO[C@H]1/C=C\O[C@@]2(C)Oc3c(C)c(O)c4c(O)c(c5c(nc6cc(C)ccn65)c4c3C2=O)NC(=O)C(C)=CC=C[C@H](C)[C@H](O)[C@@H](C)[C@@H](O)[C@@H](C)[C@H](OC(C)=O)[C@H]1C`: the z-score came to 1.17. In the case of `N=C1SC(=Cc2ccc(-c3ccc4c(c3)C(=O)NC4=O)o2)C(=O)N1c1ccc(Br)cc1` it was 0.836; in that of `C[C@]12C=CC(=O)C=C1CC[C@@H]1[C@@H]2[C@@H](O)C[C@@]2(C)[C@@H]1CC[C@]2(O)C(=O)CO`, 0.34. In the case of `C[C@@H](O)[C@H]1C(=O)N2C(C(=O)OCOC(=O)C(C)(C)C)=C(SC3CN(C4=NCCS4)C3)[C@H](C)[C@H]12` it was -0.138; in that of `CN(C)c1nc(Cc2ccc(NC(=O)c3ccc(C(F)(F)F)cc3)cc2)nc(N(C)C)c1CC(=O)O`, 0.491; in that of `FC(F)(F)c1ccc(C=Cc2nc(COc3ccc(CCCCn4ccnn4)cc3)co2)cc1`, -1.14. In turn, `CC[C@H](C)C(=O)O[C@H]1C[C@H](O)C=C2C=C[C@H](C)[C@H](CC[C@@H](O)C[C@@H](O)CC(=O)O)[C@H]21` showed a z-score of 0.809. As for `CC1(C)OC2CC3C4CC(F)C5=CC(=O)C=CC5(C)C4C(O)CC3(C)[C@]2(C(=O)CO)O1` (stereo partly specified), the z-score is 1.01. The compound `CO[C@H]1/C=C\O[C@@]2(C)Oc3c(C)c(O)c4c(O)c(c(C=NN5CCN(C6CCCC6)CC5)c(O)c4c3C2=O)NC(=O)C(C)=CC=C[C@H](C)[C@H](O)[C@@H](C)[C@@H](O)[C@@H](C)[C@H](OC(C)=O)[C@H]1C` had a z-score of -2.38. `COc1cc2c(cc1OC)[C@@H]1Cc3ccc(OC)c(OC)c3CN1CC2` had a z-score of 0.474.

`COc1ccc2c(c1)CC[C@H]1[C@@H]2CC[C@]2(C)[C@@H](NCCCCCCN3C(=O)C=CC3=O)CC[C@H]12` registered a z-score of 0.647. The compound `CCCCC[C@H](O)C=C[C@H]1[C@H](O)CC(=O)[C@H]1CCCCCCC(=O)O` returned a z-score of 0.386.

In turn, `CN(CC=CC#CC(C)(C)C)Cc1cccc2ccccc12` had a z-score of 0.58. `C[C@@H]1O[C@@H](O[C@H]2CC[C@@]3(C)[C@H](CC[C@@H]4[C@H]3C[C@@H](O)[C@]3(C)[C@@H](C5=CC(=O)OC5)CC[C@]43O)C2)C[C@H](O)[C@@H]1O[C@H]1C[C@H](O)[C@H](O[C@H]2C[C@H](O)[C@@H](O)[C@@H](C)O2)[C@H](C)O1` (stereo in doubt) yielded a z-score of -1.68. For the compound `CCC=CC[C@H]1C(=O)CC[C@@H]1CC(=O)OC`, the z-score turned out to be 0.558. In turn, `C#CCN(C)CC1=Cc2ccccc2Oc2ccccc21` came in with a z-score of 0.413. `CN[C@@H]1[C@@H](O)[C@@H](O[C@@H]2[C@@H](O)[C@H](O[C@H]3O[C@H](CN)[C@@H](O)[C@H](O)[C@@H]3O)[C@@H](N)C[C@@H]2NC(=O)[C@@H](O)CN)OC[C@]1(C)O` came in with a z-score of 0.621.

Turning to `Cc1ccccc1C(C(=O)NC1CCCCC1)N(C(=O)CNc1ccc(C#N)cc1)c1cccc(F)c1` (stereo unspecified), the z-score is 0.305.

The compound `CC1(C)[C@H]2CC[C@]3(C)[C@@H](C(=O)C=C4[C@@H]5C[C@@](C)(C(=O)O)CC[C@]5(C)CC[C@]43C)[C@@]2(C)CC[C@@H]1O` registered a z-score of 0.724.

For `C[C@@H]1CCO[C@H]2Cn3cc(C(=O)NCc4ccc(F)cc4F)c(=O)c(O)c3C(=O)N12`, the z-score turned out to be 0.941. As to `C[C@]12CCC3=C4CCC(=O)C=C4CC[C@@H]3[C@H]1CC[C@@]2(O)CC#N`, the z-score was determined as 0.709.

`CC(=O)OCC(=O)[C@@]1(O)CC[C@H]2[C@@H]3CCC4=CC(=O)C=C[C@]4(C)[C@@H]3[C@@H](O)C[C@@]21C` had a z-score of 0.317.

In the case of `CCNC(=O)CCCC=CC[C@@H]1[C@H](C=CC(O)CCc2ccccc2)[C@@H](O)C[C@@H]1O` (stereo partly specified), the z-score was found to be 0.311. In the case of `CC(C)=CCCC(C)=CCCC(C)=CCCC(C)=CCCC(C)=CCCC(C)=CCCC(C)=CCCC(C)=CCCC(C)=CCO` it was 0.571. Compound `CN[C@H]1[C@@H](O[C@@H]2[C@H](O[C@@H]3[C@@H](O)[C@@H](O)[C@@H](N=C(N)N)[C@@H](O)[C@@H]3N=C(N)N)O[C@H](C)[C@@]2(O)C=O)O[C@@H](CO)[C@@H](O)[C@H]1O` displayed a z-score of 1.27.

Consider `COc1ccc(C=CC(=O)Nc2ccccc2C(=O)O)cc1OC`, for which the z-score was found to be 1.48.

As for `CC[C@]1(O)C[C@H]2CN(CCC3=c4ccccc4=N[C]3[C@@](C(=O)OC)(c3cc4c(cc3OC)N(C)[C@H]3[C@@](O)(C(N)=O)[C@H](O)[C@]5(CC)C=CCN6CC[C@]43[C@@H]65)C2)C1`, the z-score is -1.02.
